# Most compounds without a hit are left out; they make up all but 0.65% or so of the library.
# NS1 function inh = blocks influenza NS1 protein function; 270,000 tested, 0.4% active; Potency, µM (series often up to 46.1 µM), for inactives: top-dose activity, positive = more growth; note: actives are rising curves; nearly all actives have a fitted effect of over 50% in size
#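 Read-out: OD600 growth recovery of NS1-expressing budding yeast. Cells grown overnight at 30C in -URA glucose medium, washed, resuspended and diluted 1:100 in 2% galactose assay medium, pH 6.0. Same strain lacking NS1 served as positive control.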
# SARS PLP yeast = SARS-CoV PLP inhibition in yeast | S. cerevisiae expressing SARS-CoV PLpro, growth rescue | AID 485353 | 330,000 tested, 0.19% active | Potency, µM (highest dose often 32.9 µM), for the others: at the highest dose activity, positive = growth rescue, most hits filed as activators; note: 0% is about no effect; nearly all actives have a fitted effect of over 55% in size
# AMA1 RON2 block = inhibitors of Plasmodium falciparum AMA1-RON2 interaction; AlphaScreen AMA1-biotinylated RON2 peptide binding; Potency, µM (titrated, usually from 58.2 µM), for the others: top-dose activity change, negative = inhibition, most hits filed as inhibitors; 360,000 tested, 0.2% active; AID 720542; active = well fitted inhibition curve with a large enough effect; inconclusive = small, poorly fitted or top-dose-only effect; inactive = no such curve, though single readings can be large or run the other way;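 note: 0% = vehicle wells and -100% = peptide control; nearly all actives have a fitted effect of over 45% in size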
#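 AMA1 (3D7) with his tag at 25 nM final met compounds first, then biotinylated RON2 peptide at 25 nM; detection used donor plus acceptor beads, 10 µg/mL apiece, read by AlphaScreen after 30 min at room temperature.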
# Active calls of the source: *; u = inconclusive; x = no result shown; [ ] = remark or other dose. Unless noted, calls come from the whole dose curve. Potency is the fitted concentration of half-maximal effect.
SMILES,NS1 function inh,SARS PLP yeast,AMA1 RON2 block
O=C(/C=C/c1ccc(F)cc1)c1cc(Br)ccc1O,-0.4%,0.4%,-4.1%
O=C(COC(=O)c1c2c(nc3ccccc13)/C(=C\c1cccs1)CCC2)Nc1ccccc1,24.2%,-3.6%,6.8%
CC(=O)c1ccc(NC(=O)CN(c2c(C)cccc2C)S(C)(=O)=O)cc1,4.0%,-6.0%,-3.1%
CCN(CC)c1ccc(/C=N/NC(=S)NCc2ccccc2)c(O)c1,17.4%,10µM*,4.8%[11.6 µM]
CCCCCN(C(=O)CCC(=O)OCC(=O)Nc1cccc(SC)c1)c1c(N)n(CCCC)c(=O)[nH]c1=O,x,8.2%,-7.8%
O=[N+]([O-])c1cc(-c2csc(NCCc3nc4cc(Cl)c(Cl)cc4n3CCCO)n2)ccc1Cl,x,x,11.9%
CCN(CC)c1ccc(C(=C2C=CC(=[N+](CC)CC)C=C2)c2ccccc2)cc1,x,x,11.2µM*
COc1ccc(-c2cc(C(=O)Nc3ccccc3O)c3ccccc3n2)cc1OC,15.7%,-0.9%,-2.5%
CCN(CC)c1ccc(NC(=S)Nc2ccc(F)cc2)cc1,x,-3.9%,31.6µM*
COc1cc(Cl)ccc1OCc1cc(C(=O)N(C)Cc2cccc3cnccc23)no1,-67.3%,-12.3%,-6.9%
O=C(O)C1Nc2c(Cl)cc(Cl)c(Cl)c2C2C=CCC12 (configuration not stated),x,x,-12.7%
CCOCCCNc1ccc(N2C(=O)CCCC2=O)cc1[N+](=O)[O-],4.8%,1.0%,15.0%
CC(C(=O)Nc1ccccc1)N(C)Cc1cccs1 (configuration not stated),-48.1%,-2.0%,-1.0%
CC[C@]1(OC(=O)CN)C(=O)OCc2c1cc1n(c2=O)Cc2cc3ccccc3nc2-1,-10.6%,x,x
O=C(CCC1CCN(C(=O)c2cc(C(F)(F)F)ccc2Cl)CC1)NC1CC1,1.2%,3.9%,13.5%
Cc1cccc(C)c1OCCSc1nc2ccccc2n1CC(=O)O,15.7%,x,-6.3%
O=C1C2C3C=CC(CC3)C2C(=O)N1/N=C/c1c(O)ccc2ccccc12 (configuration not stated),5.6%,6.7%,41.0%
O=C(N/N=C/c1ccccc1)NC1CCCCC1,-9.5%,-18.1%,-4.8%
O=C(O)c1ccc(S(=O)(=O)N[C@H](Cc2ccc([N+](=O)[O-])cc2)C(=O)O)cc1,x,2.24µM*,x
Cc1ccc2c(C)cc(=S)[nH]c2c1,x,26.5%,87.2%
CN1CCN(CCCCOc2ccc(Br)cc2)CC1,-5.3%,-1.9%,-2.5%
O=C(O)C1Nc2ccc(Br)cc2C2C=CCC12 (configuration not stated),25.2%,-3.5%,10µM*
CN(C)c1ccc(/C=C/C=C2/SC(=S)N(c3ccccc3)C2=O)cc1,x,0.9%,2.51µM*
Nc1ccccc1-c1ccccc1N,12.4%,0.4%,17.2%
CN(c1ccccc1C(=O)O)S(C)(=O)=O,-1.1%,-1.4%,-5.0%
SMILES,NS1 function inh,SARS PLP yeast,AMA1 RON2 block
S=C(NCc1ccccn1)NN=Cc1ccccn1,x,x,-20.6%
O=C(O)C1Nc2c(Cl)cc(Cl)cc2C2C=CCC12 (configuration not stated),10.3%,7.2%,14.1µM*
CC1(OC(=O)CCc2ccccc2)C(=O)C=C2C=C(c3ccsc3)OC=C2C1=O (configuration not stated),1.26µM*,1.5%,x
COc1cc(-c2ccc(Nc3ccccc3C(=O)O)c(OC)c2)ccc1Nc1ccccc1C(=O)O,3.1%,4.3%,17.8µM*
O=c1oc2c3c4c(cc2s1)CCCN4CCC3,-137.3%,-35.5%,14.1µM*
Cc1cccc(NC(=O)CSc2nc(-c3ccco3)nc3cc(=O)[nH]n23)c1,x,1.5%,x
CCN1C(=O)/C(=C2\C=Cc3ccccc3N2CC)SC1=S,7.1%,-3.2%,1.19µM*
CN(C)c1ccc(-c2csc(C(C)(O)c3cccc(F)c3)n2)cc1 (configuration not stated),x,x,15.8µM*
Cc1ccc(Cl)cc1-c1ccc(C=Nc2ccc(N3CCOCC3)cc2)o1,7.2%,-14.8%,11.2µM*
CCCN(Cc1nnc(-c2ccccc2Cl)o1)C(=O)c1cc(S(=O)(=O)N2CCOCC2)ccc1F,x,-5.2%,14.2%
Cc1cc2nc(-c3ccc(SCC(=O)Nc4ccc(S(=O)(=O)N5CCCC5)cc4)nc3)[nH]c2cc1C,u,10.2%,7.2%
Cc1c(Cl)ccc(S(=O)(=O)N2CCN(C)CC2)c1Cl,x,x,0.0%
COc1ccccc1CNC(=O)CSC(=S)N1CCCC1,x,x,-12.5%
CCc1ccccc1N1CSC2=C(C#N)C(c3cc(OC)c(OC)cc3OC)CC(=O)N2C1 (configuration not stated),10µM*,-1.3%,-20.9%
COC(=O)c1cc(C(=O)OC)cc(N2C(=O)CC(NNC(=O)c3ccccc3Br)C2=O)c1 (configuration not stated),18.7%,0.7%,17.9%
NCCc1ccc(S(=O)(=O)O)cc1[N+](=O)[O-],-3.5%,x,x
COc1ccc(C(=O)N/N=C(\C)c2ccc3c(c2)C2C=CCC2C(c2ccccc2)N3)cc1 (configuration not stated),21.1%,4.9%,-8.3%
CCCN(C(=O)CSc1nnc(-c2ccncc2)n1CCC)c1c(N)n(Cc2ccccc2)c(=O)[nH]c1=O,x,x,-1.1%
Cc1ccc2nc(-c3ccc(O)c(O)c3)cn2c1,13.4%,-3.4%,3.55µM*
COc1ccc(CN(Cc2nc3ccccc3c(=O)[nH]2)C(=O)c2ccco2)cc1,-18.9%,-2.4%,18.5%
OCC[C@H]1C[C@@H](O)[C@H](O)[C@@]2(Cc3ccccc3CO2)O1,x,-1.9%,-9.5%
Nc1ccccc1N=Nc1ccccc1N,-52.6%,-14.8%,31.6µM*
Cc1onc(-c2ccccc2)c1C(=O)Nc1ccc(NC(=O)c2c(-c3ccccc3)noc2C)cc1,x,x,-6.4%
Cc1cccc(-c2n[nH]c(=S)n2Cc2ccccc2)c1,-24.3%,8.91µM*,0.0%
COc1ccccc1N(CC(=O)Nc1cccc(C(F)(F)F)c1)S(C)(=O)=O,1.7%,1.4%,2.2%
SMILES,NS1 function inh,SARS PLP yeast,AMA1 RON2 block
CN(C)c1ccc(NC(=O)c2cccc(C(=O)Nc3ccc(N(C)C)cc3)n2)cc1,15.9%,-0.3%,10µM*
O=[N+]([O-])c1cccc(C2NCC(c3ccccc3Cl)c3c2[nH]c2ccccc32)c1 (configuration not stated),x,-19.0%,u
Cn1cccc1/C=N/NC(=O)Cc1ccccc1,-3.4%,1.6%,13.0%
CCOC(=O)c1oc2ccccc2c1CN1CCN(c2ccccc2)CC1,-86.7%,-4.0%,u
CC(C)(C)c1ccc(/C=N/NC(=S)NC2CCCCC2)cc1,-0.7%,20µM*,31.3%
CC1(C)OC(=O)C(=CNc2ccccc2)C(=O)O1,-13.8%,1.9%,16.6%
CN(C(=O)COC(=O)c1cnc(Cl)c(Cl)c1)C1CCCCC1,x,1.3%,-3.7%
CC(=O)Nc1cccc(NC(=O)CSc2nc(=O)n3cccc(C)c3n2)c1,x,x,13.0%
O=C(NCC(=O)N(c1ccc2c(c1)OCO2)C(C(=O)NC1CCCC1)c1ccncc1)c1ccco1 (configuration not stated),-3.1%,2.3%,39.8µM*
Cc1ccc(-n2c(=S)[nH]c3c(oc4ccccc43)c2=O)cc1,21.9%,-23.3%,55.1%
